Measurements published in publication PMC5540273 (PLoS ONE, 2017).

test system: DAPK3; conditions: concentration: 1 μM, replicates: in singlicate; n = 1
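Also: KINOMEscan kinase panel screen.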

SMILES | %Inh
COc1cc2c(cc1OC[C@@H](O)CO)ncc1c3ccc(C#N)cc3[nH]c21 | 13%
COc1ccc(Nc2ncc(C#N)c(Nc3ccccc3C(N)=O)n2)cc1N1CCN(C)CC1.Cl [GSK1558669] | 99.2%
Cc1cccc(-c2nc(-c3ccc(S(C)(=O)=O)cc3)sc2-c2ccncc2)c1 | 0%
COc1cc(Nc2nccc(N3CCC(NC(=O)c4cccc(NC(C)=O)c4)C3)n2)cc(OC)c1OC (stereo not shown) [GSK1379754] | 19%
Cc1ccc(NC(=O)c2ccnc(N3CCN(C)CC3)c2)cc1-c1ccc(C(=O)NCC2CC2)cc1 [GW775604] | 0%
CSc1ccc(-c2cc3ncnc(SCC(=O)O)c3s2)cc1 | 0%
c1ccc(-c2cc(-c3c[nH]nc3-c3ccccn3)ccn2)cc1 [GW576604] | 22%
O=C(Nc1n[nH]c2cc(-c3cccc(F)c3)ccc12)C1CC1 [SB-735464] | 0%
Cc1c(Cn2c(C)nn3c(=O)cc(N4CCOC(C)C4)nc23)cccc1C(F)(F)F (stereo not shown) [GSK2344444] | 0%
Cc1nnc(-c2ccc3ncc(-c4ccc(S(C)=O)cc4)n3c2)o1 (stereo not shown) | 0%
CN(C(=O)c1ccc(-c2cc(-c3c[nH]nc3-c3ccccn3)ccn2)cc1)C1CCOCC1 [GW810083] | 0%
Fc1ccc(-c2ncn(CCCN3CCOCC3)c2-c2ccccn2)cc1 [SB-211742] | 10%
COc1cc2c(cc1OCCN1CCN(C)CC1)ncc1c3ccc(C#N)cc3[nH]c21 | 7%
O=C(c1ccc(-c2cc(-c3c[nH]nc3-c3ccccn3)ccn2)cc1)N1CCOCC1 [GW812171] | 11%
CC(=O)Nc1ccc(COc2ccc(Nc3ccnc4cc(-c5ccccn5)ccc34)cc2)cc1.Cl [GW440148] | 21%
O=C(NOCC1CC1)c1ccc(F)c(F)c1Nc1ccc(I)cc1Cl | 0%
COc1ccc(Nc2nccc(N3CCC(NC(=O)Nc4cc(C)ccc4C)C3)n2)cc1 (stereo not shown) [GSK1379741] | 10%
Cc1ccc(C(=O)NCC(N)=O)cc1-n1c(C)cc(OCc2ccc(F)cc2F)c(Br)c1=O | 15%

SMILES | %Inh
Cl.Nc1ncnc2occ(-c3ccc(NC(=O)Nc4cc(C(F)(F)F)ccc4F)cc3)c12 [SB-707548] | 14%
Nc1nc(-c2ccc3c(N)n[nH]c3c2)cc(N2CCCC2)n1 [GSK2227430] | 1%
CN(C1=C(c2ccccc2)C(=O)NC1=O)c1ccccc1 [SB-334860] | 8%
CN1c2ccc(CNc3ccc(F)cc3)cc2-c2c(cnn2C)S1(=O)=O | 0%
COc1ccc(S(=O)(=O)NC2CCN(c3cc(C)nc(Nc4cccc(C#N)c4)n3)CC2)cc1.O=C(O)C(F)(F)F [GSK1653539] | 23%
O=c1cc(N2CCOCC2)nc2n(Cc3cccc(Cl)c3Cl)c(C3CC3)nn12 [GSK2358994] | 6%
N#Cc1ccc(-c2cc(-c3c[nH]nc3-c3ccccn3)ccn2)cc1 [GW693028] | 16%
O=C(Nc1cccc(-c2nn3ncccc3c2-c2ccnc(Nc3cccc(C(F)(F)F)c3)n2)c1)c1c(F)cccc1F [GSK299495] | 1%
CCc1ccnc(/C=C/c2n[nH]c3cc(Sc4ccccc4C(=O)NC)ccc23)c1 | 0%
Nc1nccc(-c2c(-c3ccc(F)cc3)ncn2C2CCN(CC(F)(F)F)CC2)n1 [SB-236560] | 0%
Cc1cn2c(=O)cc(N3CCOCC3)nc2n1Cc1cccc(Cl)c1Cl [GSK2334006] | 22%
COc1ccc(COc2cc(-n3cnc4ccccc43)sc2C(N)=O)cc1 [GSK1024304] | 8%
Fc1ccc(-c2ncn(CCCN3CCOCC3)c2-c2cccnc2)cc1 [SB-211743] | 28%
CN1c2ccc(NCc3ccc(F)cc3)cc2-c2c(cnn2C)S1(=O)=O | 15%
O=C(NCCNc1ccnc(Nc2ccc(F)cc2)n1)c1cc2ccccc2s1 [GSK1379874] | 0%
Cc1cccc(-c2nc(Nc3ccc4ncsc4c3)c3ccccc3n2)n1 [GW867588] | 23%
NCC(NC(=O)c1cc(-c2cn[nH]c2)c(-c2ccnc3[nH]ccc23)s1)c1ccccc1.O=C(O)C(F)(F)F.O=C(O)C(F)(F)F (stereo not shown) [GSK1325775] | 87%

test system: T1, DCAMKL1; conditions: concentration: 1 μM, replicates: in singlicate; n = 1
T1 construct: gene DCLK1

SMILES | %Inh
COc1cc2c(cc1OC[C@@H](O)CO)ncc1c3ccc(C#N)cc3[nH]c21 | 0%
COc1ccc(Nc2ncc(C#N)c(Nc3ccccc3C(N)=O)n2)cc1N1CCN(C)CC1.Cl [GSK1558669] | 97.4%
Cc1cccc(-c2nc(-c3ccc(S(C)(=O)=O)cc3)sc2-c2ccncc2)c1 | 0%
COc1cc(Nc2nccc(N3CCC(NC(=O)c4cccc(NC(C)=O)c4)C3)n2)cc(OC)c1OC (stereo not shown) [GSK1379754] | 8%
Cc1ccc(NC(=O)c2ccnc(N3CCN(C)CC3)c2)cc1-c1ccc(C(=O)NCC2CC2)cc1 [GW775604] | 0%
CSc1ccc(-c2cc3ncnc(SCC(=O)O)c3s2)cc1 | 0%
c1ccc(-c2cc(-c3c[nH]nc3-c3ccccn3)ccn2)cc1 [GW576604] | 0%
O=C(Nc1n[nH]c2cc(-c3cccc(F)c3)ccc12)C1CC1 [SB-735464] | 11%
Cc1c(Cn2c(C)nn3c(=O)cc(N4CCOC(C)C4)nc23)cccc1C(F)(F)F (stereo not shown) [GSK2344444] | 0%
Cc1nnc(-c2ccc3ncc(-c4ccc(S(C)=O)cc4)n3c2)o1 (stereo not shown) | 18%
CN(C(=O)c1ccc(-c2cc(-c3c[nH]nc3-c3ccccn3)ccn2)cc1)C1CCOCC1 [GW810083] | 0%
Fc1ccc(-c2ncn(CCCN3CCOCC3)c2-c2ccccn2)cc1 [SB-211742] | 12%
COc1cc2c(cc1OCCN1CCN(C)CC1)ncc1c3ccc(C#N)cc3[nH]c21 | 40%
O=C(c1ccc(-c2cc(-c3c[nH]nc3-c3ccccn3)ccn2)cc1)N1CCOCC1 [GW812171] | 30%
CC(=O)Nc1ccc(COc2ccc(Nc3ccnc4cc(-c5ccccn5)ccc34)cc2)cc1.Cl [GW440148] | 5%
O=C(NOCC1CC1)c1ccc(F)c(F)c1Nc1ccc(I)cc1Cl | 0%
COc1ccc(Nc2nccc(N3CCC(NC(=O)Nc4cc(C)ccc4C)C3)n2)cc1 (stereo not shown) [GSK1379741] | 0%
Cc1ccc(C(=O)NCC(N)=O)cc1-n1c(C)cc(OCc2ccc(F)cc2F)c(Br)c1=O | 3%

SMILES | %Inh
Cl.Nc1ncnc2occ(-c3ccc(NC(=O)Nc4cc(C(F)(F)F)ccc4F)cc3)c12 [SB-707548] | 17%
Nc1nc(-c2ccc3c(N)n[nH]c3c2)cc(N2CCCC2)n1 [GSK2227430] | 13%
CN(C1=C(c2ccccc2)C(=O)NC1=O)c1ccccc1 [SB-334860] | 19%
CN1c2ccc(CNc3ccc(F)cc3)cc2-c2c(cnn2C)S1(=O)=O | 14%
COc1ccc(S(=O)(=O)NC2CCN(c3cc(C)nc(Nc4cccc(C#N)c4)n3)CC2)cc1.O=C(O)C(F)(F)F [GSK1653539] | 0%
O=c1cc(N2CCOCC2)nc2n(Cc3cccc(Cl)c3Cl)c(C3CC3)nn12 [GSK2358994] | 0%
N#Cc1ccc(-c2cc(-c3c[nH]nc3-c3ccccn3)ccn2)cc1 [GW693028] | 8%
O=C(Nc1cccc(-c2nn3ncccc3c2-c2ccnc(Nc3cccc(C(F)(F)F)c3)n2)c1)c1c(F)cccc1F [GSK299495] | 13%
CCc1ccnc(/C=C/c2n[nH]c3cc(Sc4ccccc4C(=O)NC)ccc23)c1 | 0%
Nc1nccc(-c2c(-c3ccc(F)cc3)ncn2C2CCN(CC(F)(F)F)CC2)n1 [SB-236560] | 0%
Cc1cn2c(=O)cc(N3CCOCC3)nc2n1Cc1cccc(Cl)c1Cl [GSK2334006] | 0%
COc1ccc(COc2cc(-n3cnc4ccccc43)sc2C(N)=O)cc1 [GSK1024304] | 0%
Fc1ccc(-c2ncn(CCCN3CCOCC3)c2-c2cccnc2)cc1 [SB-211743] | 19%
CN1c2ccc(NCc3ccc(F)cc3)cc2-c2c(cnn2C)S1(=O)=O | 16%
O=C(NCCNc1ccnc(Nc2ccc(F)cc2)n1)c1cc2ccccc2s1 [GSK1379874] | 0%
Cc1cccc(-c2nc(Nc3ccc4ncsc4c3)c3ccccc3n2)n1 [GW867588] | 0%
NCC(NC(=O)c1cc(-c2cn[nH]c2)c(-c2ccnc3[nH]ccc23)s1)c1ccccc1.O=C(O)C(F)(F)F.O=C(O)C(F)(F)F (stereo not shown) [GSK1325775] | 6%
